Data as given in PubChem BioAssay AID1159580 (chemical genetic matrix, 2015).
Where “and” joins values, the source holds several entries; their conditions need not be identical. Equal entries are not always repeated. Hit rate of the full screen: of about 5,500 compounds, about 2,000 (36%) were called active. Not shown: some 18% with an inconclusive outcome. Rule as the data show it: active = normalized growth mostly below about 0.91 (no sharp cut-off); inconclusive = no clear call, values can overlap the other calls; inactive = mostly above about 0.92. Some of the results follow.

Assay: chemical genetic growth profiling, strain panel (AID 1159580);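 also: tested at 20 µM; growth read once vehicle control cultures reached saturation at 30 °C; 1 = growth at the plate median or of vehicle wells; lower values mean less growth of the strain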
Conditions: S. cerevisiae deletion strains, growth OD

Measured: normalized growth

OCc1ccccc1O[C@@H]1O[C@H](CO)[C@@H](O)[C@H](O)[C@H]1O
inactive: locus YAL013W, strain DEP1, stronger effect = lower value 0.994 | locus YAL021C, strain ccr4, stronger effect = lower value 0.98 | locus YAL026C, strain drs2, stronger effect = lower value 0.99 | locus YAL030W, strain snc1, stronger effect = lower value 0.964 | locus YBL061C, strain skt5, stronger effect = lower value 0.983 | locus YBR009C, strain hhf1, stronger effect = lower value 0.977 | locus YBR021W, strain FUR4, stronger effect = lower value 1.04 | locus YBR023C, strain chs3, stronger effect = lower value 0.99 | locus YBR171W, strain sec66, stronger effect = lower value 0.98 | locus YBR229C, strain ROT2, stronger effect = lower value 0.95 | locus YBR231C, strain swc5, stronger effect = lower value 0.983 | locus YBR279W, strain paf1, stronger effect = lower value 0.983 | locus YCL011C, strain gbp2, stronger effect = lower value 0.98 | locus YCL016C, strain dcc1, stronger effect = lower value 0.991 | locus YCL029C, strain bik1, stronger effect = lower value 0.994 | locus YCL069W, strain vba3, stronger effect = lower value 1 | locus YCR088W, strain abp1, stronger effect = lower value 0.98 | locus YDL005C, strain med2, stronger effect = lower value 0.989 | locus YDL035C, strain GPR1, stronger effect = lower value 1 | locus YDL040C, strain nat1, stronger effect = lower value 0.994 | locus YDL074C, strain BRE1, stronger effect = lower value 0.966 | locus YDL101C, strain DUN1, stronger effect = lower value 0.976 | locus YDL134C, strain PPH21, stronger effect = lower value 0.987 | locus YDL185W, strain tfp1, stronger effect = lower value 0.983 | locus YDL192W, strain arf1, stronger effect = lower value 0.994 | locus YDR001C, strain nth1, stronger effect = lower value 0.984 | locus YDR069C, strain doa4, stronger effect = lower value 0.987 | locus YDR101C, strain arx1, stronger effect = lower value 0.946 | locus YDR137W, strain rgp1, stronger effect = lower value 1.02 | locus YDR150W, strain NUM1, stronger effect = lower value 0.98 | locus YDR159W, strain sac3, stronger effect = lower value 0.944 | locus YDR162C, strain NBP2, stronger effect = lower value 0.997 | locus YDR195W, strain ref2 0.962 | locus YDR297W, strain sur2, stronger effect = lower value 1 | locus YDR318W, strain mcm21, stronger effect = lower value 0.999 | locus YDR334W, strain swr1, stronger effect = lower value 0.925 | locus YDR335W, strain msn5, stronger effect = lower value 0.989 | locus YDR388W, stronger effect = lower value 0.996 | locus YDR392W, strain spt3, stronger effect = lower value 0.984 | locus YDR502C, strain sam2, stronger effect = lower value 0.987 | locus YEL003W, strain gim4, stronger effect = lower value 0.984 | locus YEL037C, strain rad23, stronger effect = lower value 0.984 | locus YEL061C, strain CIN8 (second series), stronger effect = lower value 0.972 | locus YEL061C, strain CIN8, stronger effect = lower value 0.978 | locus YER015W, strain faa2, stronger effect = lower value 0.998 | locus YER016W, strain bim1, stronger effect = lower value 0.992 | locus YER110C, stronger effect = lower value 0.994 | locus YER111C, strain swi4, stronger effect = lower value 1.01 | locus YER155C, strain BEM2 (second series), stronger effect = lower value 0.998 | locus YER155C, strain BEM2, stronger effect = lower value 0.996 | locus YER167W, strain BCK2, stronger effect = lower value 0.99 | locus YFR010W, strain ubp6, stronger effect = lower value 0.998 | locus YGL078C, strain dbp3, stronger effect = lower value 0.988 | locus YGL086W, strain mad1, stronger effect = lower value 0.97 | locus YGL167C, strain pmr1, stronger effect = lower value 1 | locus YGL173C, strain kem1, stronger effect = lower value 0.995 | locus YGL227W, strain vid30, stronger effect = lower value 0.965 | locus YGL240W, strain doc1, stronger effect = lower value 0.996 | locus YGL248W, strain PDE1, stronger effect = lower value 0.979 | locus YGL253W, strain hxk2, stronger effect = lower value 0.987 | locus YGR078C, strain PAC10, stronger effect = lower value 0.97 | locus YGR135W, strain pre9, stronger effect = lower value 1.07 | locus YGR229C, strain SMI1, stronger effect = lower value 1.01 | locus YGR252W, strain gcn5, stronger effect = lower value 1.08 | locus YHR013C, strain ard1, stronger effect = lower value 1.04 | locus YHR027C, strain rpn1, stronger effect = lower value 0.959 | locus YHR030C, strain SLT2, stronger effect = lower value 0.992 and 0.993 | locus YHR079C, strain IRE1 (second series), stronger effect = lower value 0.983 | locus YHR079C, strain IRE1, stronger effect = lower value 1.03 | locus YHR094C, strain hxt1, stronger effect = lower value 1 | locus YHR129C, strain ARP1, stronger effect = lower value 0.991 | locus YHR142W, strain chs7, stronger effect = lower value 0.984 | locus YHR200W, strain rpn10, stronger effect = lower value 0.987 | locus YIL066C, strain RNR3, stronger effect = lower value 0.967 | locus YIL073C, strain SPO22, stronger effect = lower value 1.02 | locus YIL125W, strain kgd1, stronger effect = lower value 0.989 | locus YIR030C, strain dcg1, stronger effect = lower value 0.997 | locus YJL092W, strain hpr5, stronger effect = lower value 0.997 | locus YJL095W, strain BCK1 (second series), stronger effect = lower value 0.987 | locus YJL095W, strain BCK1, stronger effect = lower value 0.978 and 1.01 | locus YJL115W, strain asf1, stronger effect = lower value 0.992 | locus YJL129C, strain trk1, stronger effect = lower value 0.967 | locus YJL134W, strain LCB3, stronger effect = lower value 0.991 | locus YJL154C, strain vps35, stronger effect = lower value 0.991 | locus YJL164C, strain tpk1, stronger effect = lower value 0.993 | locus YJL166W, strain qcr8, stronger effect = lower value 1.01 | locus YJL168C, strain set2, stronger effect = lower value 0.986 | locus YJL187C, strain SWE1 (second series), stronger effect = lower value 0.952 | locus YJL187C, strain SWE1, stronger effect = lower value 0.997 | locus YJR043C, strain POL32, stronger effect = lower value 0.994
